Screens: PubChem, Sanford-Burnham Center for Chemical Genomics
Hits are enriched below; roughly 28% of the tested compounds scored in any of these assays.
Mac1 fbg inh: CD11b/CD18-fibrinogen binding inhibition. 0.54% of 93,000 active. P05107+P11215. inhibition, % at 10 µM. K562 CD11b/CD18 adhesion to fibrinogen, ATPlite luminescence; Mn2+ added to activate the integrin;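 active means primary inhibition of 50% or more at 10 µM, then 40% or more on retest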
Target sequence (P05107 whole entry, looked up, other chains not shown): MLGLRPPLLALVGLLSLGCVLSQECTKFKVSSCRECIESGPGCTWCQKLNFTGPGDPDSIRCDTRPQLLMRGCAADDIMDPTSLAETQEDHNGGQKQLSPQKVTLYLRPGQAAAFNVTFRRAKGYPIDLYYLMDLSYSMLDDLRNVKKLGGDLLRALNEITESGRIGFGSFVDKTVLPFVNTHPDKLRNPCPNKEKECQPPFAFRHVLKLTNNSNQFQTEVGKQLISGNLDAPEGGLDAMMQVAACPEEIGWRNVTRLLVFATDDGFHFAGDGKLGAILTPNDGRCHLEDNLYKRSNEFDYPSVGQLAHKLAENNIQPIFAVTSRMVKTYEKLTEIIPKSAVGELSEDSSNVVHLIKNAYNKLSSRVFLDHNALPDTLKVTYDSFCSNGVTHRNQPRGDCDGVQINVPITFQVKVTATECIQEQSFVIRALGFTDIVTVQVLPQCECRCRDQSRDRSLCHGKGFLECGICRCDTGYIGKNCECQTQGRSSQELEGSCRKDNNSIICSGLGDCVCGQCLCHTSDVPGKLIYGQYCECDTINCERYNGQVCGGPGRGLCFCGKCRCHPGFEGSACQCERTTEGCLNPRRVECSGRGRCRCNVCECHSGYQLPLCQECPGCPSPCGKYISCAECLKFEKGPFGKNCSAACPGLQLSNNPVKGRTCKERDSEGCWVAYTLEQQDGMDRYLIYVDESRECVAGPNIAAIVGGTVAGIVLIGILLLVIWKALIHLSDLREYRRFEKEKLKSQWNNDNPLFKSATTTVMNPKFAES
CD11b adhes enh: increases human CD11b/CD18 adhesion to fibrinogen. P05107+P11215. K562 CD11b/CD18 adhesion to fibrinogen, ATPlite luminescence. activation, % at 10 µM. 0.07% of 93,000 active. AID 1499;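 active means 10 µM primary screen giving 50% or more activity, confirmed by 40% or more on retest at that dose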
CYP2C9 act: increases human cytochrome P450 2C9 activity; 1.4% of 96,000 active; recombinant CYP2C9, luciferin-H conversion, luminescence; active compounds read high; factor 1 = untreated enzyme, 0 = blocked; activation factor at 5 µM; P11712;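 active means activation factor of 2 or more for CYP2C9 at a 5 µM dose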;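 further: 0 = sulfaphenazole-blocked wells and 1 = vehicle-only wells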
CYP2C9 inhib: human CYP2C9 inhibition. P11712. CYP2C9 Supersomes, luciferin-H conversion, luminescence. inhibition, % at 5 µM. 20% of 96,000 active. AID 777;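 active means blocking of liver enzyme CYP2C9 beyond about 50% at 5 µM, limit read from the data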
CYP2C19 inhib: human CYP2C19 inhibition; 21% of 96,000 active; AID 778; inhibition, % at 5 µM; CYP2C19 Supersomes, luciferin-H EGE luminescence, 30 min;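 active means CYP2C19 inhibition above a set limit at 5 µM in the primary screen, cut at about 50% in these data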;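 further: plate controls were negative control wells for no effect and 2.5 mM tranylcypromine positive control for full effect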
CYP2C19 act: activators of human cytochrome P450 2C19. AID 1025. recombinant CYP2C19, luciferin-H EGE luminescence; active compounds read high; 0 = fully inhibited enzyme, 1 = untreated enzyme. activation factor at 5 µM. 96,000 tested, under 10 active. P33261;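 active means activation factor of at least 2 at 5 µM in the primary screen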;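 further: 0 = wells with 2.5 mM tranylcypromine and 1 = vehicle-only wells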
An asterisk follows results filed as active; · = not tested or not shown.

SMILES	Mac1 fbg inh	CD11b adhes enh	CYP2C9 act	CYP2C9 inhib	CYP2C19 inhib	CYP2C19 act
Cc1cc(N2CCOCC2)nc(SCc2ccc(Cl)cc2Cl)n1	·	·	0.4	64*	48	0.5
CC(C)CC(=O)N1CCN(S(=O)(=O)c2ccc3ccccc3c2)CC1	20	-4	1.9	-92	96*	0
C=CCN(CCNP(=O)(OCC)OCC)CP(=O)(OCC)OCC	·	·	1	-3	-2	1
O=C(CCc1ccccc1)NCc1ccccn1	3	-3	0.9	11	12	0.9
Cc1ccc(NS(=O)(=O)c2cc(C(=O)NCCSC3CCCCC3)ccc2C)cc1	24	1	0.5	54*	28	0.7
CCC(C(=O)NCc1ccc(F)cc1)N(Cc1ccco1)C(=O)c1snc(C(N)=O)c1N (stereo unspecified)	0	-2	0.5	50*	58*	0.4
O=C(CCSc1ccccc1)NCCN1CCOCC1	-16	-1	1	-2	49	0.5
COC(=O)c1cc(Br)c(=O)n(CCN2CCOCC2)c1	-34	-2	0.9	10	8	0.9
CCN(CCNC(=O)Cn1cc2c(n1)CCCC2)c1ccccc1	-18	13	0.3	69*	72*	0.3
Cc1cc(NC(=O)CSc2nc3ccccc3c(=O)n2Cc2ccc(F)cc2)no1	-1	-3	0.9	11	4	1
Cn1ccnc1SCC(=O)Nc1ccc(Oc2ccccc2)cc1	8	2	0.3	71*	88*	0.1
C=CCn1c(SC(C)CC)nc(O)cc1=O (stereo unspecified)	-36	0	0.7	26	98*	0
CCOC(=O)C1CCN(Cc2ccc(C(=O)OC)cc2)CC1	-4	-1	0.9	7	7	0.9
CC(C)NC(C(=O)Nc1cc(Cl)cc(Cl)c1)c1ccccc1 (stereo unspecified)	17	-1	0.3	72*	71*	0.3
Cc1ccc(N/C(SCc2ccccc2C)=C(/C#N)C(=O)NCc2ccco2)cc1C	9	-5	0.2	80*	29	0.7
CC1(C)NC(=O)N(CN2C(=O)NC(C)(C)C2=O)C1=O	-29	1	0.9	8	2	1
Cc1ccc(C(=O)Nc2cccc(N(C)S(C)(=O)=O)c2)cc1S(=O)(=O)Nc1ccccc1	4	-4	0.3	72*	46	0.5
CN(c1cccc(NC(=O)Nc2cccc(Cl)c2)c1)S(C)(=O)=O	23	5	0.3	72*	62*	0.4
COC(=O)C1C(=O)c2c([nH]c(C(=O)OCCOC(C)C)c2C)CC1C (stereo unspecified)	9	-4	0.4	59*	18	0.8
O=C(NC1CCCCCC1)C1c2ccccc2C(=O)N1Cc1cccnc1 (stereo unspecified)	-7	-6	1	2	52*	0.5
CCCNC(=O)NCCc1c(C)[nH]c2ccccc12	-10	-3	2.5*	-154	45	0.6
CCOc1cc(N2CCOCC2)c(OCC)cc1NC(=O)COc1ccc2ccc(=O)oc2c1	6	16	·	·	·	·
Cc1nc2ccccc2n1C(=O)c1cc(-c2ccc(Br)cc2)nc2ccccc12	6	0	0.2	79*	17	0.8
O=C(Cc1ccccc1)Nc1c2c(nn1-c1cccc(Cl)c1)CS(=O)(=O)C2	-32	-1	0.8	24	55*	0.4
CCOC(=O)c1cccc(Nc2ncnc3ccc(C)cc23)c1	-17	-3	0.5	50	56*	0.4
SMILES	Mac1 fbg inh	CD11b adhes enh	CYP2C9 act	CYP2C9 inhib	CYP2C19 inhib	CYP2C19 act
Cc1cccc(NC(=O)CCN2C(=O)C3C4C=CC(C4)C3C2=O)n1 (stereo unspecified)	-36	4	1.1	-8	28	0.7
O=C(CN1CCCCC1)Nc1cccc(-n2cnnn2)c1	-5	0	1	0	35	0.7
CN1C(=O)C(O)(c2sc(N)nc2-c2ccccc2)c2ccccc21 (stereo unspecified)	-15	-4	0.9	12	26	0.7
O=C(O)C1CCCN1S(=O)(=O)c1ccc(Br)s1 (stereo unspecified) (tested in a mixture with another compound)	-55	-1	1.1	-13	59*	0.4
COc1ccccc1NC(=O)c1ccc(NS(=O)(=O)c2cccc3cccnc23)cc1	3	10	·	·	·	·
O=[N+]([O-])c1ccc(N2CCN(S(=O)(=O)c3ccccc3)CC2)cc1NCc1ccco1	1	2	·	·	·	·
CCOc1cc(NC(=S)Nc2ccccc2)c(OCC)cc1NC(=O)c1ccc(OC)cc1	·	·	0.3	69*	48	0.5
CCCCNC(=O)COC(=O)c1cc(C)nc2ccccc12	10	-7	2.6*	-160	75*	0.3
N=c1ccn(Cc2cccc(Cl)c2)cc1	12	-3	1	-4	-6	1.1
C=CCn1c2ccccc2c2nnc(SCc3ccc4nonc4c3)nc21	18	18	0.2	84*	84*	0.2
CN(C)S(=O)(=O)c1cccc(C(=O)N2CCN(Cc3ccccc3)CC2)c1	-5	6	1	4	53*	0.5
Cc1ccc(NC(=O)c2ccc(COc3ccc4c(c3)CCC4)cc2)c(C)c1	-10	69	·	·	·	·
Cc1cc(NC(=O)CSc2nc3cc(Cl)ccc3s2)no1	-6	61	1	3	2	1
CC(NC(=O)CSc1ncccn1)c1ccccc1 (stereo unspecified)	9	-1	0.9	7	78*	0.2
COc1cccc(CNS(=O)(=O)/C=C/c2ccc3c(c2)OCO3)c1	-2	1	0.3	69*	99*	0
O=C(COC(=O)C1=Cc2ccccc2OC1)NC1CCCC1	-8	2	0.8	20	28	0.7
O=Cc1nc(-c2ccccc2Cl)n2ccccc12	-36	2	2.2*	-120	35	0.7
CCOc1ccccc1N1C(=O)CC(Sc2ncccc2C(=O)O)C1=O (stereo unspecified)	-9	-2	1.3	-30	-18	1.2
O=C1CC(N2CCN(Cc3ccc4c(c3)OCO4)CC2)C(=O)N1c1ccccc1 (stereo unspecified)	10	0	0.9	8	10	0.9
Cc1cc(Cl)ccc1OCCCC(=O)NCCN1C(=O)S/C(=C\c2cccnc2)C1=O	14	8	·	·	·	·
O=c1cc(N2CCC(Cc3ccccc3)CC2)[nH]c(=O)n1C1CCCCC1	·	·	0.8	20	16	0.8
COC(=O)c1sccc1NC(=O)CSc1ccc(Cl)cc1	·	·	0.8	17	6	0.9
